Assay [1] in a line: CCTE_Shafer_MEA_dev_burst_duration_mean: CCTE's Neural Network Formation Assay for Mean Burst Duration, Shafer Lab (AID 2284045).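 On AC50: curve fitted for loss meaning shorter burst duration than DMSO.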 An outline of the steps: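 Primary rat cortical neurons on 48-well 16-electrode MEA plates, exposed from day 0 with renewal at DIV 5 and 9; spontaneous activity recorded on days 5, 7, 9, 12. Well-mean burst duration across bursting electrodes, collapsed as trapezoidal AUC; DMSO baseline.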

Assay [2] is described as follows: CCTE_Shafer_MEA_dev_interburst_interval_mean: CCTE's Neural Network Formation Assay for Mean Interburst Interval, Shafer Lab (AID 2284046).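 Further: well-mean interburst interval of bursting electrodes as AUC over four recording days; curve fitted for decrease in interburst interval relative to DMSO.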 An outline of the steps:
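Recordings on days 5, 7, 9 and 12 give well-mean interburst interval across actively bursting electrodes, summarized as area under the curve. Cultures: rat cortical neurons, continuous exposure from day 0, compound renewed at feeds; decrease analyzed versus DMSO.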

Assay [3] is described as follows: CCTE_Shafer_MEA_dev_inter_network_spike_interval_mean: CCTE's Neural Network Formation Assay for Mean Inter-network Spike Interval, Shafer Lab (AID 2284047). Put shortly:
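Primary rat cortical neurons on 16-electrode MEA wells, exposed from plating day 0 through DIV 12, compound renewed at DIV 5 and 9 media changes. Mean interval between network-spike peaks recorded DIV 5, 7, 9, 12; collapsed as trapezoidal AUC, fitted downward versus DMSO.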

Assay [4] can be described thus: CCTE_Shafer_MEA_dev_network_spike_number: CCTE's Neural Network Formation Assay for Number of Network Spikes, Shafer Lab (AID 2284048).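 Further: synchronized bursts across electrodes counted on days 5 7 9 12 and integrated as AUC.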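 On AC50: fit as a loss of signal meaning fewer network spikes than DMSO.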 Put shortly: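 Primary rat cortical neurons on PEI/laminin 48-well MEA plates, dosed from plating day 0 for 12 days, renewed at DIV 5 and 9. Network spike counts recorded DIV 5, 7, 9, 12, collapsed as trapezoidal AUC; DMSO baseline.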

Assay [5] in a line: CCTE_Shafer_MEA_dev_network_spike_peak: CCTE's Neural Network Formation Assay for Mean Number of Electrodes in Network Spike, Shafer Lab (AID 2284049).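 On AC50: fitted for loss of signal meaning fewer electrodes in network spikes than DMSO.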 An outline of the steps: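 Network-spike peak electrode count from recordings on days 5, 7, 9 and 12 was combined as trapezoidal area under the curve. Rat cortical cultures were treated continuously from plating, with compound renewed at each feed (DIV 5, 9); fits versus DMSO.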

Assay [6] is described as follows: CCTE_Shafer_MEA_dev_spike_duration_mean: CCTE's Neural Network Formation Assay for Mean Spike Duration, Shafer Lab (AID 2284051).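 Further: mean network spike duration pooled as area under curve over DIV 5 to 12 recordings.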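 On AC50: potency for a decrease in mean network spike duration versus DMSO.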 Put shortly:
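Primary rat cortical neurons on 16-electrode MEA wells (PEI-coated, laminin in plating drop), exposed from plating through DIV 12 with compound renewed at DIV 5 and 9. Mean network-spike duration recorded DIV 5, 7, 9, 12; trapezoidal AUC across days, DMSO baseline.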

Assay [7] in a line: CCTE_Shafer_MEA_dev_network_spike_duration_std: CCTE's Neural Network Formation Assay for Standard Deviation of Network Spike Duration, Shafer Lab (AID 2284052).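 Further: area under curve of spike duration SD across recording days 5 to 12; hits are decreases in network spike duration SD versus DMSO vehicle.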 Put shortly: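 Primary rat cortical neurons on PEI-coated 16-electrode MEA wells, exposed from plating day 0 through day 12 with compound renewed at DIV 5 and 9. Network spike duration SD recorded on days 5, 7, 9, 12, collapsed as trapezoidal AUC; loss-of-signal fit versus DMSO.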

The nature of assay [8]: CCTE_Shafer_MEA_dev_per_network_spike_spike_number_mean: CCTE's Neural Network Formation Assay for Mean Number of Spikes in a Network Spike, Shafer Lab (AID 2284053).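 On AC50: fitted as decrease in spikes per network spike relative to DMSO.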 An outline of the steps:
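Primary rat cortical neurons on 48-well, 16-electrode MEA plates were exposed from plating to DIV 12, with dosing renewed on DIV 5 and 9. Spikes per network spike (0.05 s peak window) were recorded on DIV 5, 7, 9 and 12 and collapsed as trapezoidal AUC versus DMSO.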

A short description of assay [9]: CCTE_Shafer_MEA_dev_per_network_spike_spike_percent: CCTE's Neural Network Formation Assay for Percent of Spikes in a Network Spike, Shafer Lab (AID 2284054). An outline of the steps: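 Rat primary cortical neurons were grown on 48-well MEA plates (16 electrodes/well), exposed from plating day 0 through day 12, with treatment renewed on DIV 5 and 9. Percent of spikes within 0.05 s network-spike peaks was measured, summarised as AUC across days 5, 7, 9, 12.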

Assay [10] can be described thus: CCTE_Shafer_MEA_dev_correlation_coefficient_mean: CCTE's Neural Network Formation Assay for Mean Correlation Coefficient, Shafer Lab (AID 2284093).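 On AC50: well mean pairwise spike train correlation integrated as AUC over recording days 5 to 12; potency fitted for loss of correlation relative to DMSO vehicle wells.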 An outline of the steps:
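Spontaneous activity recorded on days 5, 7, 9 and 12 post-plating; pairwise spike correlations are averaged across active electrodes and collapsed to an area-under-curve. Rat cortical cultures are dosed from plating through 12 days, with compound renewed at media changes.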

Assay [11] in a line: CCTE_Shafer_MEA_acute_AB: CCTE's Alamar Blue Assay for Cytotoxicity in the Neural Acute Assay, Shafer Lab (AID 2284069; active means hit-call score of the fitted dose curve at least 0.9, where 1 is the maximum;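 further: active compounds lower the viability signal compared with DMSO wells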). Put shortly: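 Primary rat cortical neurons on MEA plates, exposed acutely after baseline recording on day 13 or 15 post-plating. Viability by CellTiter Blue resazurin reduction (1:6 reagent dilution), fluorescence 544/590 nm; loss of signal versus DMSO.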
For orientation: The colour change of resazurin is a common sign of viable cells or microbes.

Assay [12] can be described thus: CCTE_Shafer_MEA_dev_LDH: CCTE's Lactate Dehydrogenase Assay for Cytotoxicity in the Neural Network Formation Assay, Shafer Lab (AID 2284068; active means hit-call score of the fitted dose curve at least 0.9, where 1 is the maximum;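 further: exposure for twelve days from plating with re-dosing on DIV 5 and 9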). Put shortly: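 Primary rat cortical neurons were plated on PEI/laminin MEA plates and exposed from day 0 for twelve days, with compound renewed at DIV 5 and 9. Cytotoxicity was determined by spectrophotometric LDH assay relative to DMSO.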

Assay [13] in a line: CCTE_Shafer_MEA_dev_AB: CCTE's Alamar Blue Assay for Cytotoxicity in the Neural Network Formation Assay, Shafer Lab (AID 2284083; active means hit-call score of the fitted dose curve at least 0.9, where 1 is the maximum;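 further: twelve days of exposure from plating with re-dosing on DIV 5 and 9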). Put shortly:
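Primary rat cortical neurons on PEI-coated 48-well MEA plates, 1.5 x 10^5 cells/well in laminin drop; compound exposure from day 0 of plating for twelve days, renewed at medium changes on DIV 5 and 9. Viability read as resazurin reduction by fluorescence, relative to DMSO.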

A short description of assay [14]: UKN2_HCS_IMR90_neural_migration: University of Konstanz (UKN) Leist Lab Neural Crest Cell Migration Assay in human induced IMR90 Pluripotent Stem Cells (UKN2) (AID 2284204). The note with it: actives raise or lower the signal. Put shortly: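 iPSC-derived IMR90 neural crest cells seeded around stoppers on PLO/laminin/fibronectin; migration started in N2-S medium with EGF/FGF, compounds added after 24 h for 24 h. Migration into cell-free area imaged after calcein-AM/Hoechst staining; bidirectional fit versus DMSO.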

Assay [15] can be described thus: CCTE_Shafer_MEA_acute_LDH: CCTE's Lactate Dehydrogenase Assay for Cytotoxicity in the Neural Acute Assay, Shafer Lab (AID 2284086; active means hit-call score of the fitted dose curve at least 0.9, where 1 is the maximum;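 further: active means LDH release rises above DMSO vehicle level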). Put shortly:
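Medium from rat cortical neuron MEA cultures sampled right after the 40 min compound-exposure recording; released LDH measured by absorbance at 490 nm. Analyzed as signal gain relative to DMSO.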

The next assay has as its system DIO2 (gene 1734). Kind of assay: CCTE_GLTED_hDIO2: CCTE's human Deiodinase 2 (DIO2) Inhibition Assay, Great Lakes Toxicology and Ecology Division (GLTED) Lab (AID 2284050; active means hit-call score of the fitted dose curve at least 0.9, where 1 is the maximum). An outline of the steps:
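Cell-free human DIO2 incubated 3 h with chemical; liberated iodide quantified by Sandell-Kolthoff absorbance. Triplicate plates; loss of signal fitted vs DMSO.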

A further assay relates to DIO3 (gene 1735). Kind of assay: CCTE_GLTED_hDIO3: CCTE's human Deiodinase 3 (DIO3) Inhibition Assay, Great Lakes Toxicology and Ecology Division (GLTED) Lab (AID 2284055; active means hit-call score of the fitted dose curve at least 0.9, where 1 is the maximum;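 further: potency is for inhibition seen as loss of released iodide signal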). Put shortly:
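Human DIO3 from an adenovirus expression system is incubated 3 h with test chemical. Released iodide is quantified by Sandell-Kolthoff absorbance, in triplicate plates. Loss of signal is fitted relative to DMSO.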

Results filed as inconclusive are left out. Activity calls are given as the source filed them. How the source made its calls, unless noted: active means hit-call score of the fitted dose curve at least 0.9, where 1 is the maximum; inactive means score below 0.9.

Usually AC50 stands for the concentration at which the activity in the assay is half-maximal.

As to `CC(=O)C(F)(F)C(F)(F)F`, the compound was classed as inactive in [1], in assay [2], in assay [3], in assay [4], in [5] and in [6]. The result in assay [7], in assay [8], in [9] and in assay [10] was inactive.

On to `Oc1ccc(Cc2ccc(O)cc2)cc1`, for which the result in [11] was inactive.

With `C=CCOC(F)(C(F)(F)F)C(F)(F)F`, the call in assay [1], in assay [2], in assay [3], in assay [4], in assay [6] and in assay [7] was inactive. In addition, the compound was classed as inactive in assay [8], in assay [9] and in assay [10]. For the same compound, the AC50 in assay [5] is 0.0255 µM (active).

Turning to `CCOCn1c(-c2ccc(Cl)cc2)c(C#N)c(Br)c1C(F)(F)F`, the AC50 in [1] is 2.71 µM (active); in [2], 6.29 µM (active); in assay [4], 7.36 µM (active); in assay [5] it was 8.42 µM (active); in [6], 6.23 µM (active); in [7], 1.64 µM (active). For the same compound, the AC50 in [8] was 6.48 µM (active); in assay [9], 10.8 µM (active); in assay [12] it was 12.1 µM (active); in assay [13], 20.4 µM (active); in assay [10] it was 5.53 µM (active); in assay [14], 9.47 µM (active). The compound was called inactive in [3].

With `C=CC(F)(C(F)(F)F)C(F)(F)C(F)(F)F` (stereo unspecified), the compound was classed as inactive in assay [1], in assay [2], in [3], in assay [4], in assay [5] and in assay [6]. In addition, the compound was called inactive in [7], in assay [8], in assay [9], in [12] and in assay [10].

Regarding `CC(C)[C@@H](Nc1ccc(C(F)(F)F)cc1Cl)C(=O)OC(C#N)c1cccc(Oc2ccccc2)c1` (stereo partly specified), the compound was classed as inactive in assay [1], in assay [2], in assay [3], in [4], in [7] and in [8]. The outcome in assay [11] and in assay [15] was inactive. Also, the AC50 in assay [5] was 20.9 µM (active); in [6] it was 25.8 µM (active); in assay [9], 14.5 µM (active); in assay [12] it was 23.5 µM (active); in assay [13], 14.5 µM (active); in assay [10], 14.5 µM (active).

Regarding `CC(C)(C)c1ccccc1O`, the compound was called inactive in assay [11] and in [15].

For `N#Cc1cccnc1`, the compound was classed as inactive in assay [15].

Consider `O=C1c2ccccc2C(=O)C1C(=O)C(c1ccccc1)c1ccc(Cl)cc1` (stereo unspecified), for which the AC50 with DIO2 (gene 1734) was 91.9 µM (active); with DIO3 (gene 1735), 68.5 µM (active).

Consider `FC(F)OCC(F)(F)C(F)(F)F`, for which the compound was called inactive in [1], in assay [2], in assay [3], in assay [4], in assay [5] and in [6]. In addition, the call in assay [7], in [8], in assay [9] and in assay [10] was inactive.

Turning to `OC(Cc1ccccc1Cl)(Cn1[nH]cnc1=S)C1(Cl)CC1` (stereo unspecified), the compound was called inactive in assay [1], in assay [3] and in assay [7]. Besides, the AC50 was 82.5 µM (active) in assay [2]; 24.4 µM (active) in [4]; 50 µM (active) in assay [5]; 33.6 µM (active) in assay [6]; 23.6 µM (active) in assay [8]; 82.3 µM (active) in assay [9]. Further, the AC50 in assay [12] is 73.5 µM (active); in assay [13], 71.3 µM (active); in assay [10] it was 21.5 µM (active); in assay [14], 35.4 µM (active).

`Cc1ccccc1OP(=O)(Oc1ccccc1C)Oc1ccccc1C`: the outcome in assay [1], in assay [3], in assay [4], in [7] and in [15] was inactive. In addition, the half-maximal activity concentration (AC50) was 15 µM (active) in [2]; 18.7 µM (active) in assay [5]; 21.4 µM (active) in assay [6]; 20.3 µM (active) in assay [8]; 19.4 µM (active) in assay [9]; 20.2 µM (active) in assay [12]. The AC50 was 21.1 µM (active) in [13], 15 µM (active) in [10] and 4.73 µM (active) in assay [14].

As for `O=C(Cc1ccccc1)OCCc1ccccc1`, the call in assay [15] was inactive.

Take `CCCCCCCCCCCCc1cccc(S(=O)(=O)O)c1`: the half-maximal activity concentration (AC50) with DIO2 (gene 1734) is 90.4 µM (active); in the assay on DIO3 (gene 1735), 38.1 µM (active). Further, the compound was classed as inactive in assay [11] and in [15].

The record behind these values is PubChem BioAssay (EPA / NIEHS).
